ALR inh: human ALR oxidase inhibition via reduced H2O2; 290,000 tested, 3.8% active; inhibition, % (concentration not given with the values); purified ALR, DTT oxidation, H2O2 HRP-luminol luminescence; P55789;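 active = mean replicate inhibition above about 79%, with every replicate also reaching it, limit read from the data; inconclusive = only one of the two criteria met; inactive = mean below limit and not every replicate reaching it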
Rce1 inh: blocks yeast Ras-converting enzyme; yeast membranes, quenched prenylated peptide cleavage fluorescence; calls only; 290,000 tested, 0.27% active; AID 2563;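 active = fall in fluorescence gain of 50% or more versus controls, with final raw signal at or below 3038400; inconclusive = same 50% fall but final raw signal above 3038400; inactive = fall in fluorescence gain under 50%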;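 note: plate controls were neutral control wells for no effect and wells lacking membranes for full effect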
HDAC3 inh: inhibitors of human histone deacetylase 3. 320,000 tested, 0.15% active. O15379. inhibition, % at 8.3 µM. recombinant HDAC3, fluorogenic peptide/trypsin coupled, fluorescence. AID 2718; in the data active = inhibition above about 26%, passing the limit was not always enough; inconclusive = no clear call, values can overlap the other calls
GRK2 aptamer HTS: blocks RNA aptamer binding to human GRK2; P25098; bead flow cytometry, FAM-aptamer displacement from GRK2; inhibition of aptamer binding, % at 10 µM; 330,000 tested, 0.59% active; AID 488847;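 active = inhibition of aptamer binding above 40%, roughly 3 SD of noise, on plates passing a quality check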;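 note: median bead fluorescence of bound FAM aptamer so fluorescent compounds give negative values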
Target sequence (P25098 whole entry, looked up): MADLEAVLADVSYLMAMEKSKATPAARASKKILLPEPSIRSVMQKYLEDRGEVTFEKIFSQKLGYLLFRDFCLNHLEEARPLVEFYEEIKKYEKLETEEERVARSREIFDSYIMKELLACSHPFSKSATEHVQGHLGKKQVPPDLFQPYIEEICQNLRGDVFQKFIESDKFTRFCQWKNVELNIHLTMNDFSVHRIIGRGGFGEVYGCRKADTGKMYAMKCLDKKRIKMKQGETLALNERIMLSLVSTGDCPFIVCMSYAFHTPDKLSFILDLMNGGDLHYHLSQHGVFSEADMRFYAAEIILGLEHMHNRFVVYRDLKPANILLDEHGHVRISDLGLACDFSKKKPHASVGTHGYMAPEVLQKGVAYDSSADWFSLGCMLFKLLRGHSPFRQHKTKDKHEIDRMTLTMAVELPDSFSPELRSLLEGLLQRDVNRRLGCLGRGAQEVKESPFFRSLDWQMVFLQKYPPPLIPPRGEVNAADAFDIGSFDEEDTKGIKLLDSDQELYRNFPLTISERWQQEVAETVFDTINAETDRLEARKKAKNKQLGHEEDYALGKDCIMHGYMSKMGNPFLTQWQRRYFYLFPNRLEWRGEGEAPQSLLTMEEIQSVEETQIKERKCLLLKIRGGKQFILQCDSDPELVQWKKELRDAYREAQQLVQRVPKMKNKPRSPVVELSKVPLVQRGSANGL
Rtt109 Vps75: blocks Candida albicans Rtt109/Vps75 acetyltransferase activity. Q5AAJ8. purified Rtt109/Vps75, ThioGlo CoA-SH fluorescence, 4 h. inhibition, % at 34.9 µM. 330,000 tested, 0.16% active;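 active = inhibition of at least 50% in every replicate; inconclusive = best replicate reaches 50% inhibition but some replicates fall short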
Efflux pump inh: antifungal efflux pump inhibition, Nile Red retention. S. cerevisiae Candida pump triplex. inhibition, % at 10 µM. 330,000 tested, 0.44% active. AID 485275;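 active = plate passing quality check with inhibition over a set limit, or well fluorescence over plate mean plus 4 SD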;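 note: Nile Red retained in pooled yeast measured as flow cytometry median fluorescence; 0% = buffer negative control and 100% = Enniatin B positive control; higher means more Nile Red kept so more efflux inhibition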
Starred values were filed as active, the others as inactive; i = inactive; u = inconclusive; x = no result shown. Hits are enriched below; roughly 4.5% of the tested compounds scored in any of these assays.

SMILES	ALR inh	Rce1 inh	HDAC3 inh	GRK2 aptamer HTS	Rtt109 Vps75	Efflux pump inh
N#Cc1c(-c2cccc(Cl)c2)[nH]c(=S)[nH]c1=O	80.3*	i	-3.0	3.0	-0.8	0.1
COc1ccccc1N=Cc1nc(-c2ccccc2)oc1OC(C)=O	x	i	23.5	0.0	18.3	0.2
COCCN(C(=O)CC1C(=O)NCCN1Cc1ccc(-c2ccccc2)cc1)C(C)C (stereo not drawn)	-26.2	i	-5.7	0.0	19.1	-0.1
CCc1ccc(CNCc2cccnc2)cc1	2.9	i	2.8	0.0	13.6	-0.1
Cc1ccc(N/N=C(\C#N)C(=N)N2CCOCC2)cc1	97.7*	i	-1.1	0.0	11.8	-0.1
C(=N\N1CCOCC1)/c1cn(-c2ccccc2)nc1-c1ccccc1	5.5	i	17.6	0.0	13.8	-0.2
COc1ccc(/[N+]([O-])=C/c2ccoc2)cc1	12.5	x	-4.9	4.0	-11.5	-0.1
O=C(Nc1ccccc1N1CCCC1)c1cccc(Cl)c1Cl	98.3*	i	6.9	4.0	5.5	0.0
O=C(CN1C(=O)C2CC=CCC2C1=O)Nc1nc2ccc(F)cc2s1 (stereo not drawn)	98.3*	i	6.2	0.0	-5.6	-0.1
COc1ccc(CC(=O)N2CCN=C2SCc2ccc([N+](=O)[O-])cc2)cc1	99.2*	i	9.7	4.0	-9.1	-0.1
COc1ccc(/C=C(/C#N)C(=O)Nc2cccnc2)cc1OC	1.2	i	-2.3	0.0	0.6	0.1
COc1ccc(C(=O)O)cc1S(=O)(=O)NC(C)C	-8.7	i	-2.3	2.0	0.4	-0.2
c1ccc(-c2nnc(CN3CCN(c4ccccc4)CC3)o2)cc1	97.5*	i	x	0.0	-5.3	0.0
CC12CCC(C(=O)N/N=C/c3ccc(O)cc3)(OC1=O)C2(C)C (stereo not drawn)	99.4*	i	10.8	0.0	1.9	0.1
Cc1cccc(OCc2nnc(SCC(=O)N(C)C3CCCCC3)o2)c1	x	x	x	x	-1.9	x
CCC(c1nnnn1Cc1ccc2c(c1)OCO2)N1CCN(c2ccc(OC)cc2)CC1 (stereo not drawn)	87.8*	x	0.4	0.0	5.0	0.0
C=CCc1c(O)nc(SCC(=O)c2ccccc2)[nH]c1=O	99.2*	i	37.5*	1.0	-21.4	0.1
O=C(Nc1ccc(C(=O)Nc2ccccc2Cl)cc1)c1cccnc1	-13.3	i	-0.2	0.0	-4.8	0.1
COc1ccc(/C=C/C(=O)NCCSCc2ccco2)cc1OC	x	i	2.0	0.0	11.2	-0.2
CC1(C)C(=O)Nc2ccccc2N1C(=O)COC(=O)CNS(=O)(=O)c1ccc(Br)cc1Cl	x	x	x	x	0.3	x
O=C(NNc1nc2c(F)cc(F)cc2s1)C1=COCCO1	98.0*	i	-0.6	2.0	4.5	-0.1
CC(C)NC(=S)N/N=C/c1ccc(N2CCOCC2)cc1	98.8*	i	-8.8	0.0	-4.4	0.1
S=c1[nH]nc(-c2ccco2)n1/N=C/C(Cl)=C/c1ccccc1	96.7*	i	12.3	0.0	17.1	0.1
CC(=O)N1CCN=C1SCc1ccc(C)cc1	94.6*	i	9.9	6.0	2.7	0.2
CCOC(=O)C1CCN(C(=O)CSc2ccccc2Cl)CC1	-8.5	i	3.7	1.0	-0.6	-0.1
SMILES	ALR inh	Rce1 inh	HDAC3 inh	GRK2 aptamer HTS	Rtt109 Vps75	Efflux pump inh
CN(Cc1ccc(OC(F)F)cc1)C(=O)c1cccc(S(=O)(=O)N2CCN(Cc3ccccc3)CC2)c1	x	x	x	x	1.7	x
O=C1CCC(C(=O)OCc2cc(=O)oc3ccc4ccccc4c23)=NN1	7.4	i	-10.9	5.0	-7.0	-0.1
O=C(O)c1cccc(NC(=S)NC(=O)c2ccc(-c3ccccc3)cc2)c1	16.6	i	6.0	0.0	-2.1	-0.2
CCC(=O)Nc1cc(C)c(OC)c(C)c1	-5.4	i	-1.4	0.0	51.5*	0.1
O=C(CN1C(=O)NC2(CCCC2)C1=O)Nc1nc2ccc(F)cc2s1	-3.0	i	-1.1	2.0	2.8	-0.1
S=c1[nH]nc(-c2cccc(Cl)c2)n1/N=C/c1ccco1	97.1*	i	-1.0	x	x	0.0
COc1cccc(Nc2nc3ccccc3n3nnnc23)c1	97.3*	i	9.3	0.0	4.2	-0.1
Cc1nn2cc(-c3ccc(N)cc3)nc2s1	98.4*	i	9.1	0.0	-1.3	-0.1
O=C(Oc1ccc(-n2cnnn2)cc1)c1ccco1	-4.1	i	35.6*	1.0	-0.9	0.0
CC(Sc1ncccn1)C(=O)N1CCc2ccccc21 (stereo not drawn)	x	x	x	x	-4.0	x
CC(C)(C)NC(=O)N1c2ccccc2Sc2ccccc21	81.6*	i	-9.3	x	-7.4	0.4
Cc1ccc(C(=O)OCC(=O)Nc2ccccc2N2CCOCC2)cc1	92.0*	i	10.9	0.0	10.5	0.1
Cc1ccc(F)cc1CNC(=O)C1CCC(=O)N(CCCN2CCCC2=O)C1 (stereo not drawn)	-11.4	x	-4.5	0.0	2.8	-0.1
C=CCN(C(=O)c1csnn1)C(C(=O)NC1CCCC1)c1ccccc1F (stereo not drawn)	-4.5	i	1.0	6.0	1.3	0.2
O=C1c2cccc3cccc(c23)C(=O)N1OS(=O)(=O)c1ccccc1	-6.4	i	2.3	0.0	-2.3	0.0
COc1ccc(N)cc1-n1c(C)ccc1C	16.0	i	-4.9	0.0	-40.5	0.2
Cc1ccc(C)c(-n2c(-c3csc(C)c3C)n[nH]c2=S)c1	89.4*	i	1.7	3.0	6.9	-0.2
CC(=O)Nc1ccc(SCC(=O)c2cc(C)n(-c3ccccc3)c2C)cc1	98.9*	i	-8.6	0.0	-15.6	1.0
COc1cc2sc3cc(NCc4ccc5c(c4)OCO5)ccc3c(=O)c2cc1OC	0.4	x	3.4	0.0	1.7	0.5
COc1cc(OC)cc(C(=O)Nc2nc(-c3ccccc3)c(-c3ccccc3)o2)c1	3.1	i	5.1	0.0	x	0.2
COc1ccc(CCN(C)C(=O)C(CCSC)NC(=O)c2ccco2)cc1OC (stereo not drawn)	-16.0	x	-4.2	0.0	4.1	0.3
O=C(NC(Cc1ccc(O)cc1)C(=O)O)c1ccc2c(c1)OCO2 (stereo not drawn)	20.3	x	-3.5	2.0	8.0	-0.1
COC(=O)C1(Cc2ccc3c(c2)CCC3)Cc2ccc3c(c2C1=O)CCC3 (stereo not drawn)	x	x	x	x	9.3	x
CCN(CC)c1ccc(NC(=O)c2cnc3ccccn3c2=O)c(C)c1	99.3*	x	-4.9	3.0	23.2	0.1
